Experiment in all cases: NCI-60 one-dose screen, 48 h (100 = growth as untreated, 0 = no growth, -100 = all killed)
Test [1] has as its system HOP-62 NSCLC. The following applies: 10 µM unless noted.
For test [2], the system named is NCI-H460 lung. Particulars: 10 µM unless noted.
For test [3], the system named is HOP-92 NSCLC. The following applies: 10 µM unless noted.
The subject of test [4] is NCI-H522 lung. Particulars: 10 µM.
The subject of test [5] is A549/ATCC NSCLC. The following applies: 10 µM unless noted.
In test [6] the test system is 786-0 renal. Particulars: 10 µM unless noted.
The subject of test [7] is COLO 205 colon. Particulars: 10 µM unless noted.
Test [8] concerns NCI-H322M lung. Particulars: 10 µM unless noted.

About 83,000 compounds went through this panel and 20% of them were active in at least one assay; those are over-represented in the sample as a whole.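 Results are percent growth after 48 hours of single-concentration exposure. 100 means growth as in untreated cells, lower positive values show inhibition; negative values down to -100 show cell death.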 Unmarked numbers belong to inactive results. The source made the active and inactive calls. Rule for the calls: active = growth percent below 10; inactive = the rest.

From PubChem BioAssay (NCI) come the findings set out here.

Consider `Cc1nc2cc(Nc3nc(Cl)nc(Nc4ccc(F)cc4)n3)ccc2n1Cc1ccccc1`, for which the growth in test [1] was 88.4%; in test [2] it was 88%; in test [3] it was 50.7%; in test [4] it was -69.8% (active); in test [5], 86.7%; in test [6] it was 33%. In addition, in test [7], the growth was 109%.
As to `COc1ccc(-c2c3c(N)c4c(nc3nc3c2c(C)nn3-c2ccccc2)CCCCC4)cc1`, the growth in test [1] is 84.6%; in test [2] it was 82.8%; in test [3], 32.2%; in test [4], 50.2%; in test [5], 81.3%; in test [6], 79.2%. Further, the growth in test [7] is 74.3%.
On to `Cc1nn(CC(=O)O)c2c1C(=O)CC(C)(C)C2`, for which the growth in test [8] is 115%; in test [1], 91.1%; in test [2], 107%; in test [3], 95.5%; in test [4], 96.7%; in test [5] it was 102%. The growth in test [6] was 89.8%; in test [7], 117%.
As for `COc1ccc(-n2ncc3c4nc(OC)c(S(=O)(=O)c5ccccc5)cc4ccc32)cc1`, the growth was 47.5% in test [1]; 78.9% in test [2]; 26.7% in test [3]; 61.3% in test [4]; 71.3% in test [5]; 47.2% in test [6]. In test [7], the growth is 96.6%.
Turning to `O=C(N/N=C/c1ccc(F)cc1)c1[nH]c2ccc(I)cc2c1-c1ccccc1`, the growth is 34% in test [8]; 1.78% (active) in test [2]; 22.5% in test [3]; 4.71% (active) in test [4]; 32.4% in test [5]; 28.3% in test [6]. In test [7], the growth is -40.1% (active).
With `COc1cccc(-c2ccc3c(c2)C2CCN(Cc4ccccc4)C3C2)c1` (stereo not drawn), the growth in test [1] was 72.2%; in test [2], 93.5%; in test [3], 41%; in test [4], 55.1%; in test [5], 71.2%; in test [6], 77.4%. In addition, the growth in test [7] was 79.3%.
In the case of `COc1ccc(-c2nc3sccn3c2/C=C/C(=O)c2cc(OC)c(OC)c(OC)c2)cc1OC`, the growth was 57.9% in test [8]; 6.91% (active) in test [2]; 0.346% (active) in test [3]; 15.3% in test [4]; 54.4% in test [5]; 27.7% in test [6]. Also, the growth in test [7] was 29.6%.
`CC(C)NCC(O)COc1ccc(CCOCC2CC2)cc1` (stereo not drawn): the growth in test [8] is 106%; in test [1] it was 104%; in test [2], 108%; in test [4], 118%; in test [5] it was 99.5%; in test [6], 100%. Moreover, the growth in test [7] was 116%.
In the case of `CCCCCCCCCCCCCCNc1nc(CO)ncc1-c1ccc(C(F)(F)F)cc1`, the growth in test [1] was 92.9%; in test [2], 105%; in test [3] it was 89.6%; in test [4] it was 90.6%; in test [5] it was 98.9%; in test [6] it was 97.3%. Moreover, in test [7], the growth was 108%.
With `O=C(c1ccccc1)C(Br)C(Br)c1cccc([N+](=O)[O-])c1` (stereo not drawn), the growth is 101% in test [8]; 90.2% in test [2]; 65.1% in test [3]; -68.8% (active) in test [4]; 92.7% in test [5]; 90.1% in test [6]. Moreover, in test [7], the growth was -95% (active).
Consider `COc1cc(C2=NN(c3ccc(S(N)(=O)=O)cc3)C(c3ccc(Cl)cc3)C2)cc(OC)c1OC` (stereo not drawn), for which the growth in test [8] is 66.9%; in test [1], 60.6%; in test [2] it was 25.8%; in test [3], 23.3%; in test [4], 44.9%; in test [5], 26.2%. In addition, the growth in test [6] was 66.5%; in test [7], 48.5%.
On to `Cc1nc2cc(Nc3nc(NCCN)nc(Nc4ccc(F)cc4)n3)ccc2n1Cc1ccccc1`, for which the growth in test [8] is 99.7%; in test [1], 79.1%; in test [2], 82.6%; in test [3] it was 48.5%; in test [4] it was 85.9%; in test [5], 83.9%. In addition, the growth in test [6] is 82.4%; in test [7], 82%.
For `COc1ccc(C(=O)C2=CC(=O)C(=O)C2)cc1OC`, the growth in test [1] is 94.1%; in test [2], 103%; in test [3], 95.9%; in test [4] it was 86.6%; in test [5], 106%; in test [6], 101%. Further, the growth in test [7] is 112%.
Turning to `COc1ccc(OC)c2ncccc12`, the growth in test [2] was 108%; in test [3], 72.2%; in test [4], 84%; in test [5] it was 108%; in test [6] it was 102%; in test [7], 106%.
Consider `Cn1c2ccccc2c2nn(C(=O)c3ccccc3)c(=O)nc21`, for which the growth in test [8] was 99.6%; in test [1] it was 115%; in test [2] it was 105%; in test [4], 99%; in test [5], 116%; in test [6], 107%. Further, the growth in test [7] was 118%.
As for `O=C(Nc1ccc(Cl)c(Cl)c1)NC(CO)(CO)CO`, the growth is 88.1% in test [1]; 103% in test [2]; 79.9% in test [3]; 88.7% in test [4]; 97.4% in test [5]; 92.3% in test [6]. For the same compound, in test [7], the growth is 106%.
As for `CCCCNNC(=O)c1ccc(Br)cc1`, the growth in test [1] is 55.5%; in test [2], 50.1%; in test [5] it was 57.6%; in test [6] it was 79%; in test [7] it was 46.1%.
Turning to `CC(=O)Nc1ccc(S(=O)(=O)N/N=C\c2ccc(Cl)c(Cl)c2)cc1`, the growth in test [1] was 100%; in test [2], 101%; in test [3] it was 72.1%; in test [5] it was 93.8%; in test [6] it was 113%; in test [7] it was 109%.
Consider `COc1ccc(-c2nc(Nc3ccc(F)cc3)nc(Nc3ccc4c(c3)nc(C)n4Cc3ccccc3)n2)cc1`, for which the growth was 53.3% in test [1]; 30.3% in test [2]; 39.7% in test [3]; 55.4% in test [4]; 32% in test [5]; 46.7% in test [6]. Besides, the growth in test [7] is 28.2%.
For `COc1cc(C(F)(F)F)ccc1-c1cc(-c2ccc(F)cc2)n[nH]1`, the growth in test [8] was 90.6%; in test [1], 97.8%; in test [2], 91.6%; in test [3] it was 96.1%; in test [5], 64.9%; in test [6] it was 99.9%.
On to `Cc1cc(Cl)c2c(Cl)ccc(Cl)c2n1`, for which the growth is 102% in test [1]; 111% in test [2]; 93.7% in test [3]; 83% in test [4]; 95.4% in test [5]; 101% in test [6]. Also, the growth in test [7] is 114%.
Regarding `COc1ccc(/C=C(\C#N)c2ccc(OC)cc2)cc1`, the growth is 67.1% in test [1]; 50.9% in test [2]; 54.3% in test [5]; 90.1% in test [6]; 78.7% in test [7].
As for `CN1CCN(CCCn2c3c(sc4ncccc43)c(=O)n3nnc(-c4ccccc4)c23)CC1`, the growth was -75.8% (active) in test [1]; -70.7% (active) in test [2]; 59.6% in test [3]; -73.5% (active) in test [4]; -74.7% (active) in test [5]; 95.4% in test [6]. For the same compound, the growth in test [7] was 63.6%.
On to `c1ccc2c(c1)oc1cc3c(cc12)nnc1cccn13`, for which the growth in test [8] was 90.9%; in test [1], 116%; in test [2], 112%; in test [4], 96.7%; in test [5] it was 97.1%; in test [6], 121%.
